Eight compounds from PubChem BioAssay (NCATS) can be followed below.

In assay [1] the target is Lysosomal acid glucosylceramidase (Homo sapiens) (UniProt P04062). The experiment in a line: Glucocerebrosidase-p2 (AID 348; in the data active means potency below about 10 µM; further: potency means the concentration at half of the fitted maximal effect). As to conditions: purified GBA, blue fluorogenic substrate, 40 min. In outline: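 Normal human glucocerebrosidase (0.2 nM) with blue fluorogenic substrate (80 uM final) in citrate/phosphate pH 5.9 with 10mM sodium taurocholate, 0.01% tween-20; 40 min RT, NaOH/glycine stop; fluorescence Ex 365/Em 440; AC50 from a titration from 0.6 nM upwards.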

The nature of assay [2]: AP1 Signaling Pathway (AID 357).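 Further: ME-180 reporter cells stimulated with EGF at its EC50 level; on the % scale 0 is the no-effect control and ±100 the full control effect.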 As to conditions: ME-180 AP-1-bla reporter, EGF-induced, beta-lactamase ratio, 5 h; at 7.69 µM (top of the series) unless noted. A digest of the protocol: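 Titration-series screen for positive or negative modulators of EC50 EGF-induced signaling in ME-180 cells carrying an AP-1-driven beta-lactamase reporter. After 5 hours at 37 degrees Celsius, CCF4 460nm/530nm emission ratio gave %Activity; AC50 values derived.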

Assay [3] concerns the target Cytochrome P450 1A2 (Homo sapiens) (UniProt P05177). Nature of the assay: p450-cyp1a2 (AID 410; calls by dose curve; further: potency means the concentration at half of the fitted maximal effect;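 on activity change, negative = inhibition: -100% = full effect of reference inhibitor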). As to conditions: recombinant CYP1A2, luciferin-ME demethylation, luminescence; series mostly up to 11.4 µM. A digest of the protocol: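 O-Demethylation of luciferin 6' methyl ether by human CYP1A2 is monitored as luciferase luminescence. Substrate sits at Km (100uM); enzyme is 20nM. Values are scaled to 57 uM furafylline as maximal inhibition.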

A short description of assay [4]: NFAT Signaling Pathway (AID 444).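 Further: carbachol stimulus at about its EC50 of 1 µM final; on the % scale 0 is the no-effect control and ±100 the full control effect.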 As to conditions: Jurkat NFAT-bla M1, carbachol, beta-lactamase ratio, 5 h; at 7.69 µM (top of the series) unless noted. A digest of the protocol: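 Jurkat cells with NFAT-driven β-lactamase reporter and co-expressed M1 receptor, stimulated with carbachol (final 1 uM, ~EC50), compound titration, 5 h at 37 °C. CCF4 loaded 1 h at RT; 460/530 nm ratio gave %activity and AC50.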

Assay [5] can be described thus: Stat Signaling Pathway (AID 446).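 Further: ME-180 cervical cancer cells given 40 pM IL-6 alongside compound; SIE-controlled beta-lactamase reporter measured as 460/530 nm FRET emission ratio; on the % scale 0 is the no-effect control and ±100 the full control effect.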 As to conditions: ME-180 (cervical carcinoma) SIE beta-lactamase reporter, IL-6 stimulated, 5 h; at 7.69 µM (top of the series) unless noted. In outline:
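FRET read-out (405 nm excitation, 460/530 nm emission) of a beta-lactamase reporter under a STAT-inducible element in ME-180 cervical carcinoma cells. Cells with compound receive 40 pM IL-6 for 5 h. Values are normalised to AC90 stimulation and AC90 JAK-inhibitor controls.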

In assay [6] the target is Glucocorticoid receptor (Homo sapiens) (UniProt P04150). The experiment in a line: GR-GFP Redistribution (AID 450;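 active means compounds whose dose series gives a full or clear partial fitted curve of increased nuclear translocation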; further: potency means the concentration at half of the fitted maximal effect). As to conditions: U2OS GR-GFP nuclear translocation, laser cytometry, 2 h.
The target is the same in assay [7]. The experiment in a line: GR-EFC Redistribution (AID 451; calls by dose curve; further: potency means the concentration at half of the fitted maximal effect). As to conditions: CHO-K1 GR-EFC translocation, beta-gal luminescence, 2 h. In outline:
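CHO-K1 cells expressing nuclear EA and GR-ED fragments of b-gal; compounds titrated up to 46 uM final, 2 h at 37 C. GR nuclear translocation read as complemented b-gal luminescence after 1 h RT detection.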

Assay [8] deals with Mitogen-activated protein kinase 10 (Mus musculus) (UniProt Q61831). Nature of the assay: JNK3 AlphaScreen Assay (AID 530).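 Further: kinase came from lysate of stimulated human HepG2 cells; signal reports phosphorylation of biotinylated GST-cJun 1-79 at Ser73 with 10 µM ATP; on the % scale 0 is the no-effect control and ±100 the full control effect.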 As to conditions: JNK3 lysate, c-Jun phosphorylation; series mostly up to 11.4 µM. In outline:
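Activity was read by AlphaScreen after JNK3-containing HepG2 lysate (cytokine pre-activated) phosphorylated biotinylated GST-cJun with 10 uM ATP at room temperature. Phospho-Ser73 cJun antibody with Protein-A acceptor beads provided detection.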

The target in assay [9] is 3',5'-cyclic-AMP phosphodiesterase 4B (Homo sapiens) (UniProt Q07343). The experiment in a line: qHTS Assay for Inhibitors of PDE-IV (AID 607; active means well fitted activation curve with a large enough effect in the main read-out, with a control signal flat, not every such curve was filed as active; further: % of control where 0% means no effect). As to conditions: HEK293 ACTOne CNG channel cells, membrane potential fluorescence; series mostly up to 22.9 µM. A digest of the protocol:
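Cell-based read-out of cAMP via a modified cyclic nucleotide-gated channel and membrane potential dye (535/590 nm) in HEK293 cells expressing PDE4 endogenously. Compounds tested up to 22.9 uM final; 100 uM RO 20-1724 reference.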
(qHTS replaces the single test concentration by a dilution series.)

Assay [10] addresses Cytochrome P450 3A4 (Homo sapiens) (UniProt P08684). Nature of the assay: qHTS Assay for Activators of Cytochrome P450 3A4 (AID 885; active means well fitted curve in the direction sought with a large enough effect; an effect the other way counts as inactive or inconclusive; further: nearly all actives have a fitted effect of over 65% in size). As to conditions: recombinant CYP3A4, Luciferin-PPXE luminescence, 60 min; series mostly up to 11.4 µM. In outline:
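Luminescent readout of luciferin formed from 25 uM Luciferin-PPXE (KM level) by 20 nM CYP3A4 in 200 mM KPO4, with 60 min NADPH-driven reaction at room temperature after 10 min compound exposure. Ketoconazole (57 uM) defined 100% inhibition.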

The target in assay [11] is Cytochrome P450 2C19 (Homo sapiens) (UniProt P33261). Nature of the assay: qHTS Assay for Inhibitors and Substrates of Cytochrome P450 2C19 (AID 899; active means well fitted curve in the direction sought with a large enough effect; an effect the other way counts as inactive or inconclusive; further: potency means the concentration at half of the fitted maximal effect; nearly all actives have a fitted effect of over 60% in size). As to conditions: recombinant CYP2C19, luciferin-H EGE luminescence; series mostly up to 11.4 µM. In outline:
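Luminescent read-out of luciferin formed from Luciferin-H EGE (10uM, equal to KM). Enzyme 5nM in 50mM KPO4; compound added, 10 min at 37C, then NADPH regenerating system for 60 min at 37C. Full inhibition defined by 57uM ketoconazole.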

Assay [12] concerns the target Cytochrome P450 2D6 (Homo sapiens) (UniProt P10635). Nature of the assay: qHTS Assay for Inhibitors and Substrates of Cytochrome P450 2D6 (AID 891; active means well fitted curve in the direction sought with a large enough effect; an effect the other way counts as inactive or inconclusive; further: nearly all actives have a fitted effect of over 60% in size; further: potency means the concentration at half of the fitted maximal effect). As to conditions: recombinant CYP2D6, luciferin-ME EGE luminescence; series mostly up to 11.4 µM. In outline:
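Luminescent read-out of luciferin formed by 5 nM human CYP2D6 demethylating 30 uM Luciferin-ME EGE (Km level) over 60 min at room temperature after NADPH regeneration addition. Data normalized to full inhibition by 1.43 uM quinidine.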

SMILES strings stand for the structures. Values without a mark were called inactive. Records with an inconclusive call do not appear. The source made the active and inactive calls. Unless noted, the call rests on the fitted dose curve; in most records, active means well fitted curve in either direction with a large enough effect (not every such curve was filed as active); inconclusive means small, poorly fitted or top-dose-only effect, or another doubt; inactive means flat fitted curve, though single readings scatter.

Cytochrome P450 1A2 (Homo sapiens), sequence (P05177 whole entry, looked up): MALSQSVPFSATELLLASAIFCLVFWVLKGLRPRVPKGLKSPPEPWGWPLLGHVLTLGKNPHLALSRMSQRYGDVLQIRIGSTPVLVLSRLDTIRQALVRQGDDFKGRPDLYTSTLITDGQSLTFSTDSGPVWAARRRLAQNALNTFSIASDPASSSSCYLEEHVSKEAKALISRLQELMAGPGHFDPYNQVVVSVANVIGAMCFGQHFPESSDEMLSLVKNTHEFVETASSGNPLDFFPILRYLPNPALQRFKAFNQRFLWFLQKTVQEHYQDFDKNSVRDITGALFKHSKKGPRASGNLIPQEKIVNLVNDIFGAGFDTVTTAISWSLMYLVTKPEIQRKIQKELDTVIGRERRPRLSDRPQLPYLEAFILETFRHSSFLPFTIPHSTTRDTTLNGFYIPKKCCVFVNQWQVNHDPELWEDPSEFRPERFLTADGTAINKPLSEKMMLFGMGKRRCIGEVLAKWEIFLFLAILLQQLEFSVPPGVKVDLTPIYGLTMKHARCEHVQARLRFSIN
3',5'-cyclic-AMP phosphodiesterase 4B (Homo sapiens), sequence (Q07343 whole entry, looked up): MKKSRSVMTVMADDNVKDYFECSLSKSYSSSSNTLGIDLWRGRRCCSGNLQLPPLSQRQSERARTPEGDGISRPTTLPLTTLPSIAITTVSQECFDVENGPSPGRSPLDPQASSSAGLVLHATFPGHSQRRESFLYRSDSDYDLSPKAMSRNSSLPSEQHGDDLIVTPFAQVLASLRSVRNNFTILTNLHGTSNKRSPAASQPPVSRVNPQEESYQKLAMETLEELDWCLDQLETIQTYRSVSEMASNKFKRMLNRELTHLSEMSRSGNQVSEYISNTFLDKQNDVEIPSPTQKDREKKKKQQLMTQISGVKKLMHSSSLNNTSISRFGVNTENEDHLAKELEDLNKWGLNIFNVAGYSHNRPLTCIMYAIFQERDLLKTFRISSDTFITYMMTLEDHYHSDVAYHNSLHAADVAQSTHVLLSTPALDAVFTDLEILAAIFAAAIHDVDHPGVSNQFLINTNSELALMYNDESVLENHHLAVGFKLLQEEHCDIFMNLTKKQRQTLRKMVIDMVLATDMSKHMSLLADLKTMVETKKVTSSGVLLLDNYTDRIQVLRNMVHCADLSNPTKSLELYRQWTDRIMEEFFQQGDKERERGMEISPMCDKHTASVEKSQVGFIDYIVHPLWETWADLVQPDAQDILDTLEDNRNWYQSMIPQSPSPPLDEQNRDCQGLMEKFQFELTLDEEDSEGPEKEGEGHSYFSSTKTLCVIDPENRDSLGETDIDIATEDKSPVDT
Lysosomal acid glucosylceramidase (Homo sapiens), sequence (P04062 whole entry, looked up): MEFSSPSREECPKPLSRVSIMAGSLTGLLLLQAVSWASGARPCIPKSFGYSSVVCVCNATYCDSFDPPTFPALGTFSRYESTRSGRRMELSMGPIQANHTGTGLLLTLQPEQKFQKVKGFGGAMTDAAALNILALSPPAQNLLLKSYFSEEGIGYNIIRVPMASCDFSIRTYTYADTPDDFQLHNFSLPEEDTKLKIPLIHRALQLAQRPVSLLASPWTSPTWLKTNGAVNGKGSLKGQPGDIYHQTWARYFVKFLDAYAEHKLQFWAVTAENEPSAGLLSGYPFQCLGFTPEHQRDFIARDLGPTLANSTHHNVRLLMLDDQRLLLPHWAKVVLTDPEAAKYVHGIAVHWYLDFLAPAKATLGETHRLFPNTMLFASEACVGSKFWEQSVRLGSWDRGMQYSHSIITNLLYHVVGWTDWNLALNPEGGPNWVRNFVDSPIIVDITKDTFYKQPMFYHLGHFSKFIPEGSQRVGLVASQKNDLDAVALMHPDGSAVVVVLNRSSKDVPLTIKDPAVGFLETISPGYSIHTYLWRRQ
Cytochrome P450 2D6 (Homo sapiens), sequence (P10635 whole entry, looked up): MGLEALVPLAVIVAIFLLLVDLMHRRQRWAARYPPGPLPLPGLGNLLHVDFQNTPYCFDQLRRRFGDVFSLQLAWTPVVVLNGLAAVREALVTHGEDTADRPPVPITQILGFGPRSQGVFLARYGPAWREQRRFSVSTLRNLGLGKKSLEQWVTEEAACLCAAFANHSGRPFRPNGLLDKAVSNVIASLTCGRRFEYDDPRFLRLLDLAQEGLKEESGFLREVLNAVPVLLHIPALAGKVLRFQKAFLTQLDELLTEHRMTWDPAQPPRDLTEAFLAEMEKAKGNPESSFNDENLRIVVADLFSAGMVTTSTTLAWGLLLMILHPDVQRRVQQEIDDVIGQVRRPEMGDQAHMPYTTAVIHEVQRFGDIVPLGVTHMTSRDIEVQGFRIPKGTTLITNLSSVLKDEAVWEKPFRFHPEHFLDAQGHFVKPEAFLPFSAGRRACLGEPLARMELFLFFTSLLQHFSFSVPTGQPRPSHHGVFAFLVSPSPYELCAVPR
Glucocorticoid receptor (Homo sapiens), sequence (P04150 whole entry, looked up): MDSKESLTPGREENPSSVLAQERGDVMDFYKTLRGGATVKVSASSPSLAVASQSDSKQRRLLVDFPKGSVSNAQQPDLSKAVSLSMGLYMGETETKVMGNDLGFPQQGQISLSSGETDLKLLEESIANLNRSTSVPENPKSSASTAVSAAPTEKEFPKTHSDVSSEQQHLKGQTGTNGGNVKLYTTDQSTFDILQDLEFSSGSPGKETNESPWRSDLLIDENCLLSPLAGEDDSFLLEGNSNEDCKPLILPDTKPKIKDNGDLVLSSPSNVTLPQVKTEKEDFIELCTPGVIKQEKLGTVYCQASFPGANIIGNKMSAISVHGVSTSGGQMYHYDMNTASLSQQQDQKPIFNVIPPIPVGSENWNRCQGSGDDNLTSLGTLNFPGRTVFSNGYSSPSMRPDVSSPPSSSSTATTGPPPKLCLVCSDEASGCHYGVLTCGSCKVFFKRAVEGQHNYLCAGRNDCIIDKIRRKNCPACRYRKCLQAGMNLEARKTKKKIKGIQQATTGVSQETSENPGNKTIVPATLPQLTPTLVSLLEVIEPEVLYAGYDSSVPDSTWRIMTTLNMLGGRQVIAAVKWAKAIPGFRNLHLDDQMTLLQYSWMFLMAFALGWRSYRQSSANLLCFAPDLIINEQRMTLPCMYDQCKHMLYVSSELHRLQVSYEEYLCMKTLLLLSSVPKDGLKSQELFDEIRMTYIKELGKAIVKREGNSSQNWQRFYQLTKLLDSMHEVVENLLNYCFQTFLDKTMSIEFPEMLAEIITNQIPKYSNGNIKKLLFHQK
Cytochrome P450 3A4 (Homo sapiens), sequence (P08684 whole entry, looked up): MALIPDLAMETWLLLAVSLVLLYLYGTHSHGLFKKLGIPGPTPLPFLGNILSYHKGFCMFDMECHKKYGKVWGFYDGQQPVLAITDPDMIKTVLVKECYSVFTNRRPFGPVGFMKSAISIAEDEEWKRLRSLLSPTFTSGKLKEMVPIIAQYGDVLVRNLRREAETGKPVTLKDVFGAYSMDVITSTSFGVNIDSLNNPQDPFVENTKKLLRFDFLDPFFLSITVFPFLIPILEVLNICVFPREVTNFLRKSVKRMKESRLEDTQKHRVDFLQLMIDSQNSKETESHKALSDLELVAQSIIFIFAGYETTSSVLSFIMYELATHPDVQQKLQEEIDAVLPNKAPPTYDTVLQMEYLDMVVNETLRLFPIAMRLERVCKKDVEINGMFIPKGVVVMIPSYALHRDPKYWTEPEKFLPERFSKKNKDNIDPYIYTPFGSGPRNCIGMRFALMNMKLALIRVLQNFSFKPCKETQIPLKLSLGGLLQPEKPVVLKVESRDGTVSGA
Cytochrome P450 2C19 (Homo sapiens), sequence (P33261 whole entry, looked up): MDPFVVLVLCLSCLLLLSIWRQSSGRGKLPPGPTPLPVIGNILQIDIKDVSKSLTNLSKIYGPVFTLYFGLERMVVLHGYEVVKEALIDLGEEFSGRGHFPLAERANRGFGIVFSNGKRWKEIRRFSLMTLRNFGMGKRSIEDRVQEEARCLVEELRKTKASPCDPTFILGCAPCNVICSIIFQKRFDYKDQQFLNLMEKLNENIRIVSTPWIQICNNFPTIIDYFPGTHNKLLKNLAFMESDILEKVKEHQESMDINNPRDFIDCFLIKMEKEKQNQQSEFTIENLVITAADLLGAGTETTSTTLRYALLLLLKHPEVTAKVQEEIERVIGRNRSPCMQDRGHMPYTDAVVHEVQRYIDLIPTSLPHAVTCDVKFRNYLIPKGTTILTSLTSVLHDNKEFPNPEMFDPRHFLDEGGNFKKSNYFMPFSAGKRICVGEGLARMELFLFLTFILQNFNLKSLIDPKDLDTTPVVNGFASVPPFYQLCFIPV

As for `CCCn1cnc2c(SCc3ccc(Cl)cc3)nc(N)nc21`, the Potency in assay [1] is above 11.4 µM; in [3], 1.26 µM (active); in assay [6], above 46 µM; in [7] it was above 9.22 µM; in assay [11], 0.501 µM (active). The activity change, negative = inhibition in assay [2] is -19.8%; in assay [4], -4.9%. The activity, negative = inhibition in assay [5] is -5.52%. The Potency entry in [8], in [9] and in assay [10] was “inactive” each time.

Regarding `c1ccc2sc(SCCSc3nc4ccccc4s3)nc2c1`, the Potency in [1] is above 11.4 µM; in [3] it was 0.794 µM (active); in assay [6], above 46 µM; in assay [7], above 9.22 µM. Also, the activity change, negative = inhibition was 8.08% in [2] and -22.4% in assay [4]. The activity, negative = inhibition in assay [5] is 2.32%. The Potency result in assay [8], in assay [9] and in [12] was “inactive” each time.

As to `NCCCc1c(-c2ccccc2)nc(N)[nH]c1=O`, the Potency was above 11.4 µM in assay [1], above 46 µM in assay [6] and above 9.22 µM in assay [7]. Moreover, the figures for the activity change, negative = inhibition in [2] and in assay [4] were 0.759% and 4.17%, respectively. For the same compound, the Potency entry in assay [3], in [8], in [9] and in assay [12] was “inactive” each time. The activity, negative = inhibition in assay [5] was 9.18%.

Consider `O=S(=O)(O)c1ccc(N=Nc2ccccc2)cc1`, for which the figures for the Potency in [1], in [6] and in [7] were above 11.4 µM, above 46 µM and above 9.22 µM, respectively. The activity change, negative = inhibition is -9.23% in [2] and 7.04% in assay [4]. The Potency entry in [3], in assay [8], in assay [9] and in assay [12] was “inactive” throughout. Also, the activity, negative = inhibition in assay [5] was 0.896%.

Regarding `CC[C@H](C(=O)c1cccs1)C(O)(C(F)(F)F)C(F)(F)F`, the Potency in [1] is above 11.4 µM; in [6] it was above 46 µM; in assay [7], above 9.22 µM; in [12] it was 3.16 µM (active). Moreover, the activity change, negative = inhibition in assay [2] was -7.57%; in assay [3], -17.5% [at 2.29 µM]; in [4] it was 20.8%. The activity, negative = inhibition in assay [5] is -6.19%. Moreover, the Potency entry in assay [8] and in assay [9] was “inactive” throughout.

On to `O=C(O)C1(C(=O)O)CCN(S(=O)(=O)c2ccccc2)CC1`, for which the Potency was above 11.4 µM in assay [1], above 46 µM in assay [6] and above 9.22 µM in assay [7]. Further, the activity change, negative = inhibition in assay [2] is -0.169%; in assay [3], 14% [at 2.29 µM]; in assay [4], 5.93%. Further, the activity, negative = inhibition in assay [5] is 11.9%. For the same compound, the Potency entry in assay [8], in assay [9] and in assay [12] was “inactive” in each case.

As to `CN=C(N)/N=C(\N)Nc1cc2ccccc2c2ccccc12`, the Potency was above 11.4 µM in assay [1]; 0.251 µM (active) in assay [3]; above 46 µM in assay [6]; above 9.22 µM in assay [7]; 1.58 µM (active) in [12]. Also, the activity change, negative = inhibition was -3.61% in assay [2] and 27.5% in assay [4]. Moreover, the activity, negative = inhibition in [5] is 12.7%. Also, the Potency result in [8] and in assay [9] was “inactive” in each case.

Regarding `COc1cc2nncc(SCc3ccc(Cl)c(Cl)c3)c2cc1OC`, the Potency in assay [1] was above 11.4 µM; in assay [3], 0.794 µM (active); in assay [6] it was above 46 µM; in assay [7] it was above 9.22 µM; in assay [11] it was 2.51 µM (active). For the same compound, the activity change, negative = inhibition was 0.364% in assay [2] and 1.06% in [4]. In assay [5], the activity, negative = inhibition is -13.6%. For the same compound, the Potency entry in assay [8], in assay [9] and in assay [10] was “inactive” each time.
